This passage reports outcome and AC50 results from PubChem BioAssay (EPA / NIEHS).

A short description of test [1]: ATG_ERE_CIS: Attagene CIS-FACTORIAL HepG2 Assay for Estrogen Response Element (ERE) (AID 2282940). Particulars: HepG2 ERE cis-reporter, Attagene RNA transcript; actives raise or lower the signal. The gist of the method:
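Cells used were human hepatoma HepG2, transfected with multiple reporter transcription units under cis-regulatory promoters. Reporter mRNA, read 24 h post-dosing via fluorescent RT-PCR products on capillary electrophoresis, was fitted bidirectionally relative to DMSO.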

Test [2] addresses Estrogen receptor (Homo sapiens) (UniProt P03372). The test is described as follows: ATG_ERa_TRANS: Attagene TRANS-FACTORIAL HepG2 Assay for human Estrogen Receptor alpha (ERa) (AID 2282970; active means hit-call score of the fitted dose curve at least 0.9, where 1 is the maximum). The settings on record: HepG2 Attagene TRANS ERa GAL4 reporter, mRNA. The gist of the method:
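HepG2 cells transiently transfected with multiplexed GAL4-UAS reporter units read out chimeric NR-Gal4 activity. After 24 h compound exposure, reporter mRNA was quantified by RT-PCR, 6-FAM labeling, HpaI digestion and capillary electrophoresis, relative to DMSO.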

Test [3] is described as follows: CCTE_Harrill_HTTr_Apoptosis_MCF7: CCTE's 6-hour Apoptosis Assessment for the High-Throughput Transcriptomics (HTTr) Platform, in MCF-7 cells cultured in DMEM + 10% fetal bovine serum, Harrill Lab (AID 2284011). The gist of the method: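 MCF-7 cells in DMEM + 10% FBS exposed 6 h to chemicals over an eight-point dilution series. Caspase-3/7 activation imaged by high-content CellEvent Green staining; fitted bidirectionally versus DMSO.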

The nature of test [4]: CCTE_Harrill_HTTr_CellCount_MCF7: CCTE's Cell Proliferation Assessment for the High-Throughput Transcriptomics (HTTr) Platform, Harrill Lab (AID 2284012; active means hit-call score of the fitted dose curve at least 0.9, where 1 is the maximum;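 further: cells exposed to compound for six hours; intended direction is loss of nuclei count meaning fewer cells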). The gist of the method: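 Chemicals in eight-point dilution series are added to MCF-7 cells for six hours, nuclei are stained with Hoechst and imaged, and per-well nuclei counts are fitted in both directions relative to DMSO controls.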

The target of test [5] is Steroid hormone receptor ERR1 (Homo sapiens) (UniProt P11474). The test is described as follows: ATG_ERRa_TRANS: Attagene TRANS-FACTORIAL HepG2 Assay for human Estrogen-Related Receptor alpha (ERRa) (AID 2282971; active means hit-call score of the fitted dose curve at least 0.9, where 1 is the maximum). Particulars: HepG2 Attagene TRANS reporter, ERRa transactivation. The gist of the method:
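HepG2 cells transiently transfected with GAL4-UAS reporter units and chimeric NR-Gal4 constructs; after 24 hour compound incubation, reporter mRNA quantified by RT-PCR, fluorescent labelling and capillary electrophoresis, gain of signal versus DMSO.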

Test [6] deals with Bile acid receptor (Homo sapiens) (UniProt Q96RI1). The test is described as follows: ATG_FXR_TRANS: Attagene TRANS-FACTORIAL HepG2 Assay for Farnesoid X Receptor (FXR) (AID 2282979; active means hit-call score of the fitted dose curve at least 0.9, where 1 is the maximum;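 further: hits raise reporter mRNA above DMSO so AC50 marks FXR activation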). Particulars: HepG2 Attagene TRANS FXR-GAL4 reporter transcription. The essentials:
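HepG2 cells were transiently transfected with GAL4-UAS reporters driven by chimeric NR-Gal4 proteins and dosed for 24 h. Reporter mRNA was quantified by RT-PCR, fluorescent labelling, HpaI digestion and capillary electrophoresis, with gain of signal scored versus DMSO.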

The nature of test [7]: BSK_3C_uPAR: BioMAP Diversity Plus: 3C Assay for Urokinase-type plasminogen activator receptor (uPAR) Biomarker Activity (AID 2282998). The settings on record: BioMAP 3C HUVEC, uPAR biomarker ELISA; actives raise or lower the signal. The essentials:
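Dose primary human umbilical vein endothelial cells, incubate 24 h, measure cell-surface uPAR by ELISA, then fit the signal in both directions against the DMSO negative control.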
For orientation: In an ELISA, binding on a coated surface is turned into a signal by an enzyme label.

Test [8] can be described thus: BSK_4H_Eotaxin3: BioMAP Diversity Plus: 4H Assay for Eotaxin 3 Biomarker Activity (AID 2283000).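 On outcome: CCL26 protein level quantified by ELISA in parallel with SRB cytotoxicity check.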 The settings on record: primary human endothelial cells (HUVEC); actives raise or lower the signal. The essentials:
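Eotaxin-3 (CCL26) levels were measured by ELISA in HUVEC primary cultures 24 h post-dosing. Gain or loss of signal was fitted in both directions, with DMSO serving as baseline and negative control.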

Read-out in test [9]: Intercellular Adhesion Molecule 1 (ICAM1), ICAM1 (gene 3383)
Put plainly: BSK_3C_ICAM1: BioMAP Diversity Plus: 3C Assay for Intercellular Adhesion Molecule 1 (ICAM1) Biomarker Activity (AID 2283003). Particulars: primary human endothelial cells (HUVEC); actives raise or lower the signal. The essentials:
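ICAM-1 levels measured by ELISA after HUVEC cultures in the 3C system had been dosed for 24 h. Gain or loss of signal relative to DMSO was fitted in both directions.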

Read-out in test [10]: Monocyte Chemoattractant Protein-1 (MCP1), CCL2 (gene 6347)
The test is described as follows: BSK_4H_MCP1: BioMAP Diversity Plus: 4H Assay for Monocyte Chemoattractant Protein-1 (MCP1) Biomarker Activity (AID 2283018). The settings on record: primary human endothelial cells (HUVEC); actives raise or lower the signal. The gist of the method: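 ELISA read-out of MCP-1 from human vascular endothelial primary cells taken at 24 hours after compound exposure. Activity was fitted in both directions relative to DMSO, which served as negative control.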

Read-out in test [11]: Thrombomodulin, THBD (gene 7056)
The test is described as follows: BSK_CASM3C_Thrombomodulin: BioMAP Diversity Plus: CASM3C Assay for Thrombomodulin Biomarker Activity (AID 2283051).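 Further: thrombomodulin protein level measured by ELISA 24 h after dosing.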 Particulars: primary human coronary artery smooth muscle cells; actives raise or lower the signal.

Test [12] deals with Estrogen-related receptor gamma (Homo sapiens) (UniProt P62508). Put plainly: ATG_ERRg_TRANS: Attagene TRANS-FACTORIAL HepG2 Assay for human Estrogen-Related Receptor gamma (ERRg) (AID 2282977; active means hit-call score of the fitted dose curve at least 0.9, where 1 is the maximum;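 further: hits increase reporter signal over DMSO so potencies reflect activators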). Particulars: HepG2 Attagene TRANS reporter, ERRg transactivation. The essentials:
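Transfect HepG2 with multiple GAL4-UAS reporter transcription units; dose chemicals 24 h; isolate RNA, reverse-transcribe with oligo(dT), PCR-amplify, label with 6-FAM, digest with HpaI; size fragments by capillary electrophoresis. DMSO serves as negative control.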

For test [13], the target named is human Thyroid Receptor alpha (THRa1), THRA (gene 7067) (UniProt P10827). The test is described as follows: ATG_THRa1_TRANS: Attagene TRANS-FACTORIAL HepG2 Assay for human Thyroid Receptor alpha (THRa1) (AID 2283014; active means hit-call score of the fitted dose curve at least 0.9, where 1 is the maximum). The essentials:
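HepG2 cells transiently transfected with chimeric NR-Gal4 and GAL4-UAS reporter units, dosed 24 h. Reporter mRNA quantified by RT-PCR, fluorescent labeling, HpaI digestion and capillary electrophoresis; gain-of-signal fit versus DMSO.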

The target of test [14] is Retinoic acid receptor RXR-alpha (Homo sapiens) (UniProt P19793). Put plainly: OT_NURR1_NURR1RXRa_0480: Odyssey Thera (OT) 8-hour HEK293T Protein Complementation Assay for Nurr1/retinoid X receptor (RXR) (AID 2283385; active means hit-call score of the fitted dose curve at least 0.9, where 1 is the maximum). The gist of the method:
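8 h compound exposure, HEK293T; Nurr1/RXRα fragment complementation; fluorescence intensity; positive fitting direction vs DMSO baseline.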

Test [15] has the same target. The test is described as follows: OT_NURR1_NURR1RXRa_1440: Odyssey Thera (OT) 24-hour HEK293T Protein Complementation Assay for Nurr1/retinoid X receptor (RXR) (AID 2283386; active means hit-call score of the fitted dose curve at least 0.9, where 1 is the maximum). The gist of the method:
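Interaction of Nurr1 with RXRα brings fused reporter fragments together in human HEK293T cells, restoring a functional reporter. Fluorescence intensity is measured 24 h after chemical treatment, and values are analysed in the positive direction against DMSO.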

For test [16], the target named is Peroxisome proliferator-activated receptor gamma (Homo sapiens) (UniProt P37231). Put plainly: OT_PPARg_PPARgSRC1_1440: Odyssey Thera (OT) 24-hour Protein-Complementation Assay for Peroxisome Proliferator-activated Receptor Gamma/ SRC-1 Co-activator (AID 2283388; active means hit-call score of the fitted dose curve at least 0.9, where 1 is the maximum). The essentials: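 HEK293T transiently transfected with PPARg/SRC-1 split-Venus YFP fusions 48 h before dosing, then treated 24 h at 37C. Fixed cells imaged; nuclear/cytoplasmic 488 nm fluorescence ratio, gain of signal versus DMSO.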

For test [17], the target named is Estrogen receptor beta (Homo sapiens) (UniProt Q92731). The test is described as follows: OT_ER_ERbERb_0480: Odyssey Thera (OT) 8-hour HEK293T Protein-Complementation Assay for Estrogen Receptor-beta/-beta Homodimer (AID 2283357; active means hit-call score of the fitted dose curve at least 0.9, where 1 is the maximum;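 further: active means signal gain over DMSO baseline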). The essentials:
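Readout: increase in mean fluorescence intensity (nucleus for agonists; nucleus plus cytoplasm for antagonists) relative to DMSO, from a reporter-fragment complementation of human ER-beta LBD homodimer in HEK293T cells dosed 8 hours.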

Test [18] shares this target. Put plainly: OT_ER_ERbERb_1440: Odyssey Thera (OT) 24-hour HEK293T Protein-Complementation Assay for Estrogen Receptor-beta/-beta Homodimer (AID 2283380; active means hit-call score of the fitted dose curve at least 0.9, where 1 is the maximum;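 further: fluorescence gain from ER beta LBD homodimer complementation read by laser scanning cytometry; scored as signal increase over DMSO baseline for both agonists and antagonists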). The gist of the method: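 HEK293T cells stably expressing human ER-beta LBD (aa 310-547) PCA homodimer pair, dosed 24 h; formaldehyde-fixed, Draq5-stained. Readout: increase in nuclear (agonist) or nuclear plus cytoplasmic (antagonist) fluorescence intensity versus DMSO, gain-of-signal fitting.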

The nature of test [19]: ACEA_AR_agonist_AUC_viability: ACEA Biosciences xCELLigence Real-Time Cell Analysis on Androgen Receptor Agonism for Viability (AID 2283775; active means hit-call score of the fitted dose curve at least 0.9, where 1 is the maximum). The gist of the method: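 Real-time impedance tracking of 22Rv1 growth, readings every 5 min for 5 h then hourly; area-under-curve viability endpoint at 80 hours, relative to DMSO. Compounds at eight concentrations, 1:4 steps, top 100 uM, n = 2.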

Test [20] in a line: ACEA_AR_antagonist_AUC_viability: ACEA Biosciences xCELLigence Real-Time Cell Analysis on Androgen Receptor Antagonism for Viability (AID 2283776; active means hit-call score of the fitted dose curve at least 0.9, where 1 is the maximum;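 further: 22Rv1 human prostate cancer cells growing on impedance electrode plates; hits lower the growth signal relative to DMSO meaning cytotoxicity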). The essentials:
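Real-time electrical impedance tracks 22Rv1 proliferation after continuous compound exposure (top 100 uM final, 1:4 steps, 8 concentrations). The 80 h area-under-curve serves as the cytotoxicity readout relative to DMSO.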

Several values for one entry are separate records, joined by “and”; a condition that tells them apart may be missing. Equal values may be shown once. Inconclusive results are not listed. A structure can be active in one record and inactive in another. Activity calls are given as the source filed them. How the source made its calls, unless noted: active means hit-call score of the fitted dose curve at least 0.9, where 1 is the maximum; inactive means score below 0.9.

Sequence of Estrogen receptor beta (Homo sapiens) (Q92731 whole entry, looked up, the tested form may be a part): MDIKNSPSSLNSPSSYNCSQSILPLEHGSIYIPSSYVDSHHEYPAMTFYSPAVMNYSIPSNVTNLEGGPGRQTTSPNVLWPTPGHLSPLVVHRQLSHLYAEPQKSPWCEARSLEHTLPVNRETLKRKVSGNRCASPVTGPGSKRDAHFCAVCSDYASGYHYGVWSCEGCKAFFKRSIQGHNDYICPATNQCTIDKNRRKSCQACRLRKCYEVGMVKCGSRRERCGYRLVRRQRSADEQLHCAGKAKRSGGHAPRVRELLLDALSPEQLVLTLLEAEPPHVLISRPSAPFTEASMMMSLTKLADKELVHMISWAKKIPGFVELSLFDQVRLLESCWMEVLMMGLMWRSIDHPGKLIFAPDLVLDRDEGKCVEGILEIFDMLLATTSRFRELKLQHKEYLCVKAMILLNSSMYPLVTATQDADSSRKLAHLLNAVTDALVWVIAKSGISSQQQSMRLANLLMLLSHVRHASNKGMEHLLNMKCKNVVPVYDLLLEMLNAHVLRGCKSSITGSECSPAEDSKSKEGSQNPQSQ
Sequence of Estrogen receptor (Homo sapiens) (P03372 whole entry, looked up, the tested form may be a part): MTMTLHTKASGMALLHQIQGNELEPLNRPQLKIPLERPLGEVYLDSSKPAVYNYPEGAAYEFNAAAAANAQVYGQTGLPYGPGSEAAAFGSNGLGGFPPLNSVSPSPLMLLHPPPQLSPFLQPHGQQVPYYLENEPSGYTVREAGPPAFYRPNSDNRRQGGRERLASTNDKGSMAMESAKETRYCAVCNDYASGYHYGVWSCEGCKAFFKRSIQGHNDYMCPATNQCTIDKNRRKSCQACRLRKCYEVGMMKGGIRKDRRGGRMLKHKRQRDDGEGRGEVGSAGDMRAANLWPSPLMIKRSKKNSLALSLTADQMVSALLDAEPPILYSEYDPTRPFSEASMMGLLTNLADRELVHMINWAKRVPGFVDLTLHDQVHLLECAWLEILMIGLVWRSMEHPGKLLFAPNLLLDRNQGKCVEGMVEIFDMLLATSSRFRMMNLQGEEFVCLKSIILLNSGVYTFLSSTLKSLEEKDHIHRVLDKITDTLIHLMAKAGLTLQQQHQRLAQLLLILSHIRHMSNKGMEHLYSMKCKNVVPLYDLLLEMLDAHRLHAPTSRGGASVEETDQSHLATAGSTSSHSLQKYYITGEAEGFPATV
Sequence of Peroxisome proliferator-activated receptor gamma (Homo sapiens) (P37231 whole entry, looked up, the tested form may be a part): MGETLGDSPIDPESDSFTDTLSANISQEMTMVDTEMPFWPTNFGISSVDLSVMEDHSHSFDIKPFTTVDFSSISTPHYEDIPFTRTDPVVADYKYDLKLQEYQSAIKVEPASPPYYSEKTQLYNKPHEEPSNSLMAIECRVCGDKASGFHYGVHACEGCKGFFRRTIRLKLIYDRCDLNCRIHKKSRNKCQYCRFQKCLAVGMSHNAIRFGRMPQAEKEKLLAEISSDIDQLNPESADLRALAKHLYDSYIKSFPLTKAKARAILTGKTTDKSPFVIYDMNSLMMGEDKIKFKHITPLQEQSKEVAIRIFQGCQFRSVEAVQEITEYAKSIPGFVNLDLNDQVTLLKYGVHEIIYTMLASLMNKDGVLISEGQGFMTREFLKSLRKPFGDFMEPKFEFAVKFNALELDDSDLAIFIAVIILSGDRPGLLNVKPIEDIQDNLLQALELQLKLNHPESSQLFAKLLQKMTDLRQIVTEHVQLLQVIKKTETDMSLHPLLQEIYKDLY
Sequence of human Thyroid Receptor alpha (THRa1), THRA (gene 7067) (P10827 whole entry, looked up, the tested form may be a part): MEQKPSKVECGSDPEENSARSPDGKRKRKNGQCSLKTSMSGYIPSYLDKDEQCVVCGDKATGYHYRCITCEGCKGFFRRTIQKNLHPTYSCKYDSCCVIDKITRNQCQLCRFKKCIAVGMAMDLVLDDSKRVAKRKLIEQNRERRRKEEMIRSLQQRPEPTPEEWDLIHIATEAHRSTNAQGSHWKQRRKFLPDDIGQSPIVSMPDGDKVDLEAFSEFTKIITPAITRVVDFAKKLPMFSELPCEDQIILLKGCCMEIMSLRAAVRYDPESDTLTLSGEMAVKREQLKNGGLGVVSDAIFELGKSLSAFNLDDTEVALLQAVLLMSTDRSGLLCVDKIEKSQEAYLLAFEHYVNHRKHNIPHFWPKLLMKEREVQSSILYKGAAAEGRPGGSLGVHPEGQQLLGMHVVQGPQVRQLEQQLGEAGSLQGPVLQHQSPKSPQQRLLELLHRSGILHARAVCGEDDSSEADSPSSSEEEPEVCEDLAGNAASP
Sequence of Steroid hormone receptor ERR1 (Homo sapiens) (P11474 whole entry, looked up, the tested form may be a part): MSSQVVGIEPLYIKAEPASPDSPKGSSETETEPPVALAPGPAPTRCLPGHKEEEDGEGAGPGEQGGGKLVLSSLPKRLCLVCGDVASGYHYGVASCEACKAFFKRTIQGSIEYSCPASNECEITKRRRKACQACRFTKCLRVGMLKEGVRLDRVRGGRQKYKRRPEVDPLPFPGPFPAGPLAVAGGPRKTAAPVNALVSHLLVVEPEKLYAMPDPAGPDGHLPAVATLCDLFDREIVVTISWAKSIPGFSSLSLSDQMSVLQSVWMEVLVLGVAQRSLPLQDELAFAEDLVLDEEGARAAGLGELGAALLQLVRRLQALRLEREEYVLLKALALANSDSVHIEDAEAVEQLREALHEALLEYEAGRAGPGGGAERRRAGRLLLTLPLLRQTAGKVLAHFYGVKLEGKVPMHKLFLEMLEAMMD
Sequence of Bile acid receptor (Homo sapiens) (Q96RI1 whole entry, looked up, the tested form may be a part): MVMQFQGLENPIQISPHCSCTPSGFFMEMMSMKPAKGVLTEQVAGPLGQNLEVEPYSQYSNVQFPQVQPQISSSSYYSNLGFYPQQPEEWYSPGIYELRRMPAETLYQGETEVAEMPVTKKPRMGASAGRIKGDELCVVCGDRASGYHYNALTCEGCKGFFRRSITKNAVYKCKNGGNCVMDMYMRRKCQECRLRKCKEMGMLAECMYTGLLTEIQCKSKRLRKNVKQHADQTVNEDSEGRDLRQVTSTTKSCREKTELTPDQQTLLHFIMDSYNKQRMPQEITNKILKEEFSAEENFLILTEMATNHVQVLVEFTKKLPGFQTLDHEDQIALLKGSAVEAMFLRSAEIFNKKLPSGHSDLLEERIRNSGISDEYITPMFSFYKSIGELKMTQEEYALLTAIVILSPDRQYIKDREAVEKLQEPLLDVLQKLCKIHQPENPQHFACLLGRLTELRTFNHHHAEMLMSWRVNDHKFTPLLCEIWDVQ
Sequence of Estrogen-related receptor gamma (Homo sapiens) (P62508 whole entry, looked up, the tested form may be a part): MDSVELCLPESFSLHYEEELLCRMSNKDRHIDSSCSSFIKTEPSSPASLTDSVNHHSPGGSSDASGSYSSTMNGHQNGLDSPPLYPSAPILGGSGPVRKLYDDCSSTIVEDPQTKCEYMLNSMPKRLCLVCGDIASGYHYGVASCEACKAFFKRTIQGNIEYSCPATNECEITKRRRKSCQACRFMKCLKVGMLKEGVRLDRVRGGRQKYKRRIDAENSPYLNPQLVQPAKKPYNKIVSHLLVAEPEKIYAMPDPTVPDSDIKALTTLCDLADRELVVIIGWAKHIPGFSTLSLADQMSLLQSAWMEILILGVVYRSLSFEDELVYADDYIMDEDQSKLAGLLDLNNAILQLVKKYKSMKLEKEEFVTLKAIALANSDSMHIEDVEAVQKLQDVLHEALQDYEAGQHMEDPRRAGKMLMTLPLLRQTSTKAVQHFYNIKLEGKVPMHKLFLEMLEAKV
Sequence of Retinoic acid receptor RXR-alpha (Homo sapiens) (P19793 whole entry, looked up, the tested form may be a part): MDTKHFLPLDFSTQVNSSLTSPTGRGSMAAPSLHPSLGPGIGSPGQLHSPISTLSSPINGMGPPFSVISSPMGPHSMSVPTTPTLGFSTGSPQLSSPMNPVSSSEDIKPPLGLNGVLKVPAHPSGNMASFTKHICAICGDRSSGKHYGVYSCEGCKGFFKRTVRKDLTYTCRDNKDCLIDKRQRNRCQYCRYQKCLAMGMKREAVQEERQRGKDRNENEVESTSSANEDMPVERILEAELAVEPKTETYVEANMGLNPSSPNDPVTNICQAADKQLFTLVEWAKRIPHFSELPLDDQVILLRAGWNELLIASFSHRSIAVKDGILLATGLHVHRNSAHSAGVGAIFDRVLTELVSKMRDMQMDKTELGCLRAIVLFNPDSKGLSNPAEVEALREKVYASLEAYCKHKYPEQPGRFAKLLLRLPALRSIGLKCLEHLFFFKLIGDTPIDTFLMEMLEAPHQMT

Regarding `COc1ncc(F)c2nc(S(=O)(=O)Nc3c(F)cccc3F)nn12`, the compound was classed as inactive in test [1], in test [2], in [3] and in [4].

Take `COCC(=O)N(c1c(C)cccc1C)N1CCOC1=O`: the compound was classed as inactive in test [5], in test [6], in [7], in [8], in [9] and in [10]. For the same compound, the outcome in test [11] was inactive.

As to `C=C(Cl)Cl`, the call in [1], in test [2] and in test [12] was inactive.

Broadly, the AC50 is the concentration at which the activity in the assay is half-maximal. In the case of `O=C(O)CCCc1ccc(N(CCCl)CCCl)cc1`, the result in test [1], in test [2], in test [9], in [10], in [11] and in test [3] was inactive. In test [4], the result was inactive. The AC50 is 20 µM (active) and 16.3 µM (active) in test [7]; 26.3 µM (active) and 20 µM (active) in test [8]; 20 µM (active) in test [9]; 5.06 µM (active) in test [11].

In the case of `C=CC(=O)OC`, the call in [6] and in [13] was inactive.

`Cc1ccc(OP(=O)(Oc2ccc(C)cc2)Oc2ccc(C)cc2)cc1` (tested in a mixture with another compound): the outcome in [7], in [8], in [9], in [11], in test [15] and in test [16] was inactive. In addition, the outcome in [3] and in [4] was inactive. In addition, the AC50 was 2.31 µM (active) in test [10] and 15.5 µM (active) in test [14].

On to `O=[N+]([O-])C=Cc1ccccc1`, for which the outcome in [5] and in test [12] was inactive. In addition, the AC50 in test [7] was 5.53 µM (active); in test [8] it was 9.12 µM (active); in test [9] it was 7.32 µM (active); in test [10], 8.93 µM (active); in test [11], 20 µM (active).

With `c1cc(OCC2CO2)ccc1Cc1ccc(OCC2CO2)cc1` (stereo not given), the compound was classed as inactive in [1] and in test [4].

As to `ClCC(Cl)Cl`, in [1], the compound was classed as inactive.

Consider `CC(=O)C=Cc1ccccc1`, for which the call in [17], in test [18], in test [15], in [16], in [3] and in test [4] was inactive. In addition, the AC50 in test [14] is 1.12 µM (active).

Consider `O=C1Nc2ccc(Cl)cc2C(c2ccccc2)=NC1O` (stereo not given), for which the outcome in [6], in [13], in test [17], in test [18], in [14] and in test [15] was inactive. The call in [16], in test [19], in test [20], in test [3] and in [4] was inactive.

With `Clc1ccc(-c2ccccc2)cc1`, the AC50 was 55.7 µM (active) in [1], 36.8 µM (active) in test [2], 30.5 µM (active) in test [8] and 27.5 µM (active) in test [10]. For the same compound, the call in [5], in test [12], in [6], in [7], in test [9] and in [11] was inactive. The result in test [3] and in [4] was inactive.

With `C[N+](C)=CCl`, the compound was called inactive in test [1], in [2] and in test [13].
